In publication PMC8384837, “Expanding the binding specificity for RNA recognition by a PUF domain”:

Assays:
Assay in all cases: yeast three-hybrid, YBZ-1, SC-Leu-His + 0.5 mM 3-AT, 4 days
Details in all cases: tags: N-Gal4 AD-HA kept; label: inside an RPR1-promoter hybrid RNA with tandem MS2 sites; ssRNA
[1] = target: PUM1 PUF domain R4-EYG (Homo sapiens, UniProt Q14671 828-1176, N971E;H972Y;Q975G)
Outline: (§1)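 Each repeat of the Pumilio-1 PUF domain was randomized at its three base-contacting residues, and these libraries were co-expressed from a centromeric plasmid with matching RNA elements in strain YBZ-1. After four days on SC-Leu (input) or SC-Leu-His + 0.5 mM 3-AT (selection), the repeat regions were PCR-amplified and Illumina-sequenced. The interaction score compares variant frequency between input and selection as a log change, computed in log2 with a pseudocount of 1 for absent variants.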

[2] = target: PUM1 PUF domain R5-QKR (Homo sapiens, UniProt Q14671 828-1176, C1007Q;R1008K;Q1011R)
Outline: as §1

[3] = target: PUM1 PUF domain R3-YWW (Homo sapiens, UniProt Q14671 828-1176, C935Y;R936W;Q939W)
Outline: as §1

[4] = target: PUM1 PUF domain R3-FCG (Homo sapiens, UniProt Q14671 828-1176, C935F;R936C;Q939G)
Outline: as §1

[5] = target: PUM1 PUF domain R3-DRE (Homo sapiens, UniProt Q14671 828-1176, C935D;Q939E)
Outline: as §1

[6] = target: PUM1 PUF domain R3-WCR (Homo sapiens, UniProt Q14671 828-1176, C935W;R936C;Q939R)
Outline: as §1

[7] = target: PUM1 PUF domain R3-PFF (Homo sapiens, UniProt Q14671 828-1176, C935P;R936F;Q939F)
Outline: as §1

[8] = target: PUM1 PUF domain R7-RTQ (Homo sapiens, UniProt Q14671 828-1176, S1079R;N1080T;E1083Q)
Outline: as §1

[9] = target: PUM1 PUF domain R7-ISK (Homo sapiens, UniProt Q14671 828-1176, S1079I;N1080S;E1083K)
Outline: as §1

[10] = target: PUM1 PUF domain R7-CFP (Homo sapiens, UniProt Q14671 828-1176, S1079C;N1080F;E1083P)
Outline: as §1

## GGCUAGAACUAGUGGAUCCCCCGGCGCCCGGCGGCUCGAGCCCGGGUAAGUGUACAUAGUCUGCAUGCCGCCGGGCGCCAUGCCUGCAGGUCGACUCUAGAAAACAUG
[1]
  binding signal: 0.47 log2 enrichment (interaction score)

## GGCUAGAACUAGUGGAUCCCCCGGCGCCCGGCGGCUCGAGCCCGGGUAAGUGUCAAUAGUCUGCAUGCCGCCGGGCGCCAUGCCUGCAGGUCGACUCUAGAAAACAUG
[2]
  binding signal: 5.65 log2 enrichment (interaction score)

## GGCUAGAACUAGUGGAUCCCCCGGCGCCCGGCGGCUCGAGCCCGGGUAAGUGUAAGUAGUCUGCAUGCCGCCGGGCGCCAUGCCUGCAGGUCGACUCUAGAAAACAUG
[3]
  binding signal: 4.57 log2 enrichment (interaction score)
[4]
  binding signal: 5.32 log2 enrichment (interaction score)
[5]
  binding signal: 5.66 log2 enrichment (interaction score)
[6]
  binding signal: 4.82 log2 enrichment (interaction score)

## GGCUAGAACUAGUGGAUCCCCCGGCGCCCGGCGGCUCGAGCCCGGGUAAGUGUAAUUAGUCUGCAUGCCGCCGGGCGCCAUGCCUGCAGGUCGACUCUAGAAAACAUG
[7]
  binding signal: 3.19 log2 enrichment (interaction score)
[6]
  binding signal: 1.63 log2 enrichment (interaction score)

## GGCUAGAACUAGUGGAUCCCCCGGCGCCCGGCGGCUCGAGCCCGGGUAAGUUUAAAUAGUCUGCAUGCCGCCGGGCGCCAUGCCUGCAGGUCGACUCUAGAAAACAUG
[8]
  binding signal: 4.75 log2 enrichment (interaction score)
[9]
  binding signal: 2 log2 enrichment (interaction score)

## GGCUAGAACUAGUGGAUCCCCCGGCGCCCGGCGGCUCGAGCCCGGGUAAGUGUAAAUAGUCUGCAUGCCGCCGGGCGCCAUGCCUGCAGGUCGACUCUAGAAAACAUG
[1]
  binding signal: 3.15 log2 enrichment (interaction score)
[4]
  binding signal: 0.82 log2 enrichment (interaction score)
[7]
  binding signal: 1.1 log2 enrichment (interaction score)

## GGCUAGAACUAGUGGAUCCCCCGGCGCCCGGCGGCUCGAGCCCGGGUAAGUAUAAAUAGUCUGCAUGCCGCCGGGCGCCAUGCCUGCAGGUCGACUCUAGAAAACAUG
[10]
  binding signal: 2.42 log2 enrichment (interaction score)

## GGCUAGAACUAGUGGAUCCCCCGGCGCCCGGCGGCUCGAGCCCGGGUAAGUGUAUAUAGUCUGCAUGCCGCCGGGCGCCAUGCCUGCAGGUCGACUCUAGAAAACAUG
[1]
  binding signal: 1.12 log2 enrichment (interaction score)
